The list is not random: actives were taken first. Their share in the collection is about 2.2%.
TDP43 rescue = TDP-43 toxicity inhibition in yeast; hit rate 1.8% among 410,000; AID 652104; TDP-43 expressing yeast growth rescue, BacTiter-Glo, 24 h; Potency, µM (titrated, usually from 46.1 µM), actives largely listed as activators; also: nearly all actives have a fitted effect of over 50% in size
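Cell-based yeast growth screen: TDP-43 expression induced in galactose, inoculum OD600=0.02 after raffinose pregrowth to mid-log. Read-out BacTiter-Glo luminescence at 24 hr, 30 deg C; inhibition of toxicity seen as signal increase.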
ERG Ets-DNA blk = inhibitors of human ERG Ets domain-DNA interaction. AID 624246. Potency, µM (titrated, usually from 76.9 µM), most hits filed as inhibitors. P11308. hit rate 0.028% among 370,000. fluorescence polarization, His-ERG Ets domain / labelled DNA; active = well fitted inhibition curve with a large enough effect in the polarisation, with a control signal flat; inconclusive = small, poorly fitted or top-dose-only effect, or effect the other way, or a change in a side signal; inactive = no such curve, though single readings can be large or run the other way; the % refers to the polarisation;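 also: polarization taken with two DNA probes labelled with fluorescein and Texas red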
Target sequence (P11308 whole entry, looked up, the tested form may be a part): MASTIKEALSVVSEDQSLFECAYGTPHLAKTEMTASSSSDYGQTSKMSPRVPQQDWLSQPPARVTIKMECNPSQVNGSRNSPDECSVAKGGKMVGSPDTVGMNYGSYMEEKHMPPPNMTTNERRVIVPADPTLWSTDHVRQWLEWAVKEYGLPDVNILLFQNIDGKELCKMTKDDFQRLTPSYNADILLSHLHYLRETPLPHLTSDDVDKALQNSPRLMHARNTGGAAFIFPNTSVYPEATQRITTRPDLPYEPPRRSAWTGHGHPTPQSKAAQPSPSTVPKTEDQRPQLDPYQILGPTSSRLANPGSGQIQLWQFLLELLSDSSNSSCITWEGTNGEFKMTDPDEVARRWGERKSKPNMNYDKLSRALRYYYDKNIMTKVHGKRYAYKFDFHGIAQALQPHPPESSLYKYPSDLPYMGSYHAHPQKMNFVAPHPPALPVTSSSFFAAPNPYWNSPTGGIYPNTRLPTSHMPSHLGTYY
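His-tagged ERG Ets domain (1 uM in the protein solution; 300mM KCl, 50mM Tris-HCl, 1mM EDTA, 1mM DTT, pH 7.5) received compound, then a probe mix of 5 nM fluorescein-DNA and 100nM Texas-615-DNA. Fluorescence polarization was read for both dyes.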
Mito fusion act = mitochondrial division inhibition or fusion activation | S. cerevisiae fusion-defective mutant growth rescue, CellTiterGlo 48 h | Potency, µM (series often up to 46.1 µM), actives largely listed as activators | hit rate 0.23% among 320,000; also: nearly all actives have a fitted effect of over 45% in size
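Compounds are tested for their ability to restore growth of mitochondrial fusion-defective yeast strains at non-permissive 37C in YPEG medium over 48 hours. Viability is quantified by luciferase luminescence.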
Abeta yeast res = restores growth of yeast expressing A-beta42 peptide; yeast expressing A-beta42, growth rescue, OD600, 48 h; response scale: 0% DMSO, 100% iron-clioquinol control; Potency, µM (series often up to 46.1 µM), actives largely listed as activators; hit rate 0.063% among 410,000; AID 1347071; also: nearly all actives have a fitted effect of over 55% in size
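Yeast growth medium received pinned compounds, then yeast cells expressing toxic A-beta were added; plates incubated at 30 C for 48 hr. Growth read as absorbance at 600 nm, normalized to DMSO and equimolar FeCl3 plus clioquinol controls.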
aSyn yeast inh = rescues yeast growth from alpha-synuclein toxicity; Yeast expressing alpha-synuclein, growth rescue, BacTiter-Glo, 24 h; Potency, µM (doses to about 46.1 µM), hits mostly activators; hit rate 0.14% among 370,000; also: nearly all actives have a fitted effect of over 65% in size
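Galactose-induced alpha-syn yeast (OD600=0.02, raffinose-pregrown) + pinned cpd, 24 hr, 30 deg C; growth by BacTiter-Glo luminescence. Growth restoration scores as activation.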
FUS suppressor = FUS proteinopathy suppression in yeast; S. cerevisiae FUS-expressing, growth rescue, OD600, 24 h; Potency, µM (titrated, usually from 76.6 µM), most hits filed as activators; hit rate 0.24% among 390,000; also: nearly all actives have a fitted effect of over 55% in size
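S. cerevisiae expressing FUS from galactose induction served as the toxicity model. Growth after 24hr at 30C, read as absorbance at 600 nm, indicates suppression of toxicity; compounds dosed at several concentrations.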
Each line names hits and unclear results; the compound was inactive in the other large screens. Unless noted, calls follow the shape of the dose curve; as a rule, active = well fitted curve in the direction sought with a large enough effect; inconclusive = small, poorly fitted or top-dose-only effect, or another doubt; inactive = no such curve, though single readings can be large; an effect the other way counts as inactive or inconclusive.

O=C(NCc1cccc(Cl)c1)c1ccc(NC(=O)N2CCSc3ccccc32)cc1	none (no result: Mito fusion act, aSyn yeast inh)
O=C1CCCCC1C(Nc1ccc(Cl)cc1)c1ccccc1 (centres undefined)	TDP43 rescue inconclusive
CCCC(=O)N1CCN(c2nc(CC(C)C)c3c(c2C#N)CCC3)CC1	TDP43 rescue 11µM, FUS suppressor inconclusive
O=[N+]([O-])c1ccc(/C=N/NC(=S)Nc2ccccc2)o1	none
Clc1ncccc1OCc1ccccc1	TDP43 rescue 13µM (no result: Mito fusion act)
CC1CCN(c2nc(Cl)nc(Nc3ccc([N+](=O)[O-])cc3)n2)CC1	TDP43 rescue 20µM, Mito fusion act inconclusive (no result: FUS suppressor)
O=c1c2sc(-c3ccccc3)cc2nc2n1CCCCC2	TDP43 rescue 11µM
COCCn1ccc2c(OCC(=O)Nc3cccc(OC)c3)cccc2c1=O	none (no result: Mito fusion act, aSyn yeast inh)
COc1ccc(C2C(C#N)=C(N)Oc3cc4c(cc32)OCO4)cc1 (centres undefined)	none (no result: ERG Ets-DNA blk)
COc1ccc(CC(=O)Nc2cccc(-c3nnc(-c4ccco4)o3)c2)cc1	none
COc1ccc(/C=C/S(=O)(=O)NCc2ccccc2)c(CNC(=O)OC(C)(C)C)c1	none (no result: TDP43 rescue, ERG Ets-DNA blk, Mito fusion act, Abeta yeast res, aSyn yeast inh)
NNc1nc(-c2ccccc2Cl)c2cc(Br)ccc2n1	TDP43 rescue 15.8µM
Cc1cc(N2CCOCC2)n2ncc(-c3ccccc3Cl)c2n1	TDP43 rescue 12.6µM
COC(=O)c1cc(Cl)ccc1NC(=O)CSc1ncc(S(=O)(=O)c2ccc(Br)cc2)c(=O)[nH]1	FUS suppressor inconclusive (no result: Mito fusion act, aSyn yeast inh)
C[C@H]1[C@@H](OC(=O)NC2CCCCC2)CC[C@@]23CCCN2C(=O)CCC[C@@H]13	none (no result: TDP43 rescue, ERG Ets-DNA blk, Mito fusion act, Abeta yeast res, aSyn yeast inh)
O=C(NNC(=O)c1csc(-c2cccs2)n1)c1ccc(Cl)cc1	TDP43 rescue 22µM (no result: ERG Ets-DNA blk, Mito fusion act)
COc1cc2ccccc2cc1C(=O)N1CCCC1	none
CC(=O)N[C@@H]1C[C@@H]2O[C@@H](CO)CC[C@@H]2O[C@@H]1CCc1ccc(C#CC2(O)CCCC2)cc1	none (no result: TDP43 rescue, ERG Ets-DNA blk, Mito fusion act, Abeta yeast res, aSyn yeast inh)
COc1ccc(CN2C(=O)c3cccnc3C2Nc2ccc(OC)c(Cl)c2)cc1 (centres undefined)	FUS suppressor 32µM
COc1cccc(CNC(=O)c2cc3c(=O)oc4ccc(C)cc4c3s2)c1	none (no result: Mito fusion act, aSyn yeast inh)
O=C(Nc1nccs1)C1CCN(S(=O)(=O)c2c(Cl)cccc2Cl)CC1	TDP43 rescue 14µM, Abeta yeast res inconclusive
CCOC(=O)N1CCN(c2nc(C)c3c(n2)CC(C)CC3=O)CC1 (centres undefined)	TDP43 rescue 20µM
Cc1cccc(NC(=O)C(NS(=O)(=O)c2cccc3nsnc23)c2ccccc2)c1C (centres undefined)	none (no result: Mito fusion act, aSyn yeast inh)
COc1ccc(-c2cc(C(=O)N=Nc3c(O)[nH]c4ccccc34)[nH]n2)cc1	none (no result: TDP43 rescue, ERG Ets-DNA blk, Mito fusion act, Abeta yeast res, aSyn yeast inh)
CCCN(CC1CC1)C(=S)Nc1ccc(Oc2ccccc2)cc1	TDP43 rescue 20µM (no result: FUS suppressor)
CCOc1ccc(NC(=O)Cn2cc(C(=O)c3ccccc3)c(=O)c3cc4c(cc32)OCCO4)cc1	none (no result: Mito fusion act, aSyn yeast inh)
COCCCNC(=O)CSc1nnc(-c2cccnc2)n1C1CCCCC1	none (no result: TDP43 rescue, ERG Ets-DNA blk, Mito fusion act, Abeta yeast res, aSyn yeast inh)
C#CCSc1nc(C)cc(C(=O)OCC)c1C#N	TDP43 rescue 14.1µM
COCCn1c(C)cc(O)c(C(c2ccc(C)cc2)N2CCCCC2)c1=O (centres undefined)	none (no result: Mito fusion act, aSyn yeast inh)
COc1ccc(-n2ncc3c(NC(C)C)ncnc32)cc1	TDP43 rescue inconclusive
COc1ccc(-n2cnc3scc(-c4ccccc4)c3c2=O)cc1	TDP43 rescue 11µM
O=C(CC1SC(=Nc2cccc3ccccc23)N(Cc2ccccn2)C1=O)Nc1ccccc1Br (centres undefined)	TDP43 rescue inconclusive, Abeta yeast res inconclusive
COc1ccc(Cn2c(=S)[nH]c3ccccc32)cc1	Abeta yeast res 11µM
Cc1ccc(O)c(Sc2cc(C)ccc2O)c1	TDP43 rescue 22µM, Abeta yeast res inconclusive, aSyn yeast inh inconclusive
COc1ccc(-c2ccc(=O)n(Cc3cccc([N+](=O)[O-])c3)n2)cc1	TDP43 rescue 18µM (no result: Abeta yeast res)
O=[N+]([O-])c1cc([N+](=O)[O-])c2c(=Nc3ccccc3)n(-c3ccccc3)n(O)c2c1	TDP43 rescue 12.6µM
O=C(/C=C/c1c(F)cccc1Cl)N1CCc2ccccc2C1	TDP43 rescue 7.9µM, Mito fusion act inconclusive, aSyn yeast inh inconclusive
COc1ccccc1CNc1ncnc2c1cnn2-c1ccc(C)cc1	TDP43 rescue 35µM (no result: Mito fusion act, aSyn yeast inh)
Cc1cc(C)nc(NS(=O)(=O)c2ccc(NCN3C(=O)c4ccccc4C3=O)cc2)n1	none (no result: ERG Ets-DNA blk, Mito fusion act)
Oc1ccc(-c2nccc(-c3cccs3)n2)cc1	TDP43 rescue 13µM
Cn1c(=O)c2c(-c3ccc(Cl)cc3)ccnc2n(C)c1=O	none (no result: Mito fusion act, aSyn yeast inh)

Screening results from PubChem BioAssay.
